Sampled rows, rich in hits. Any-hit rate of the full collection: about 2.3%.
V-ATPase pH = regulators of yeast V-ATPase proton transport; S. cerevisiae, pHLuorin cytosolic pH fluorescence; response, % at 10 µM; 0.37% of 350,000 active; AID 504577; in the data active = response mostly above about 7.3%, no sharp cut-off; inactive = mostly below about 5.4%; also: actives read high
ADAM10 inh = ADAM10 inhibition, QFRET primary screen | O14672 | recombinant ADAM10, EDANS/DABCYL FRET peptide cleavage, 3 h | inhibition, % at 7 µM | 0.62% of 370,000 active | AID 720582;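 active = inhibition above a per-campaign cutoff equal to the mean of compounds falling between control-based bounds plus 3 SD, cut at about 20% in these data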;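 also: 0% = DMSO wells while the 100% control is not disclosed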
KLK7 zymogen act = activates the human kallikrein-7 zymogen | P49862 | purified proKLK7, EDANS-DABCYL substrate fluorescence; 100% is mature enzyme control, 0% vehicle | activation, % at 7 µM | 0.9% of 370,000 active;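 active = activation above the mean of all tested compounds plus 3 SD, computed per campaign excluding outliers beyond control limits, cut at about 13% in these data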
ADAM17 inh = inhibitors of human ADAM17. recombinant ADAM17, EDANS/DABCYL FRET peptide cleavage. 0.83% of 370,000 active. inhibition, % at 6.95 µM. P78536;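 active = inhibition above the mean of compounds lying between control limits plus 3 SD, set per campaign, cut at about 8.5% in these data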;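 also: 0% = DMSO-only wells as the low control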
Target sequence (P78536 215-824 limits assumed): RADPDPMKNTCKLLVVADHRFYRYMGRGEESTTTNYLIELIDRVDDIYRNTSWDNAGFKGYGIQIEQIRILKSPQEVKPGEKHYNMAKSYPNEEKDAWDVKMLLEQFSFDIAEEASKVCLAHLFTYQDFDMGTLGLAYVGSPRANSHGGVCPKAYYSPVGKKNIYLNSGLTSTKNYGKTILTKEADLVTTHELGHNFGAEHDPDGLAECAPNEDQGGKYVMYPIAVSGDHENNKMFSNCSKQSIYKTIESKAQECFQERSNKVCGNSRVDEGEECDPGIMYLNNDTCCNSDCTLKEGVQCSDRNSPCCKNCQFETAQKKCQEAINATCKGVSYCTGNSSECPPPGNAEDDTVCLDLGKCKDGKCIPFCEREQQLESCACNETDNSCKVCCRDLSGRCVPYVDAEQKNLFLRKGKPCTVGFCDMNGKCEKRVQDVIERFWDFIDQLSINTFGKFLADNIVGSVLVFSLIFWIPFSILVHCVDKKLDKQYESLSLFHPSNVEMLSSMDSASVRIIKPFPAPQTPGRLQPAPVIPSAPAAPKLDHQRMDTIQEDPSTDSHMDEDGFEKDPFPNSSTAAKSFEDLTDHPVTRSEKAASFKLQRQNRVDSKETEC
ADAM10 ctr = ADAM10 inhibition, counter-screen for ADAM17 exosite hits | shares compounds with ADAM17 inh | recombinant ADAM10, EDANS/DABCYL FRET peptide cleavage, 3 h | inhibition, % at 6.95 µM | 47% of 2,900 active | AID 743256;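 active = mean inhibition over the triplicate runs exceeds the activity threshold set in the earlier primary screen, cut at about 20% in these data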;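 also: 0% = DMSO wells and 100% = marimastat wells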
ADAM17 confirm = confirmation of inhibitors of human ADAM17 | shares compounds with ADAM17 inh | recombinant ADAM17, EDANS/DABCYL QFRET peptide cleavage | inhibition, % at 6.95 µM | 65% of 2,900 active | AID 743257;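 active = mean inhibition across replicates above the hit cutoff set in the primary screen, cut at about 8.5% in these data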;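 also: 0% = DMSO wells and 100% = marimastat wells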
The depositor's hits bear a star; . = no result given.

SMILES	V-ATPase pH	ADAM10 inh	KLK7 zymogen act	ADAM17 inh	ADAM10 ctr	ADAM17 confirm
CCN(CC)c1ccc2c(O)cc(=O)oc2c1	-5	-24	1	-4	.	.
OCc1ccccc1CNCc1ccccc1	-1	0	0	0	.	.
COc1ccc(/C=N\NC(=O)Cc2cccs2)c(OC)c1OC	.	-3	0	-1	.	.
CC(C)C(=O)N1CCN(c2ccc(NC(=O)c3cccs3)cc2Cl)CC1	-13	11	1	9.1*	8	6
Cc1ccc(S(=O)(=O)NCCC(=O)Nc2ccc(Cl)c(Cl)c2)cc1C	-7	1	0	2	.	.
O=C(N[C@H](C(=O)N1CCC[C@H]1C(=O)NCCc1ccccc1Cl)c1ccccc1)c1cccs1	.	1	1	-1	.	.
COC(=O)[C@]12C[C@H](CC(=O)NCCCN3CCCC3=O)C(=O)N(CCc3ccc(OC)c(OC)c3)C1=C[C@H](C(C)(C)C)O[C@@H]2C	.	1	0	2	.	.
S=c1[nH]nc(C2CCCCC2)n1/N=C/C=C/c1ccccc1	.	17	0	9.2*	19	11*
Cc1cccc(OCc2nnc(SCC(=O)Nc3cccc(C(=O)N4CCOCC4)c3)n2C)c1C	-3	8	1	10*	-9	-3
Cc1cc(NC(=O)/C(C#N)=C/c2ccco2)n(-c2ccccc2)n1	2	16	0	9.0*	20*	11*
OC(c1ccc2ccccc2c1)c1ncc(-c2ccc(C(F)(F)F)cc2)[nH]1 (stereo not given)	.	10	0	10*	42*	23*
COc1cc(OC)cc(C(=O)NC2CCN(CC(=O)Nc3cccc4ccccc34)CC2)c1	-2	12	1	12*	-5	2
O=C(c1ccc(Cl)c(S(=O)(=O)N2CCCCC2)c1)N1CCCCC1	1	-17	0	-1	.	.
Cc1ccccc1NC(=O)OC1CC2CC1[C@H]1CCCCN1[C@H]2Cc1ccccc1 (stereo not given in full)	.	-8	-1	-2	.	.
Nc1nc(NCc2ccco2)nc(N2CCCC2)c1[N+](=O)[O-]	2	17	0	-1	.	.
O=C(C[C@H]1C/C=C\C[C@@H](Cc2ccc(F)cc2)C(=O)O[C@H](c2ccccc2)CNC1=O)N[C@@H](CO)Cc1ccccc1	-2	6	-1	-3	.	.
O=C(NC1=NCCS1)c1ccc(Cl)c(S(=O)(=O)N2CCc3ccccc32)c1	-2	10	0	9.4*	10	7
C/C(=C\c1ccc(C(=O)O)cc1)c1ccc2c(c1)C(C)(C)CCC2(C)C	0	6	0	9.0*	6	5
CC1=C(C#N)C(c2ccc(O)cc2)C2=C(CCCC2=O)N1 (stereo not given)	0	-200	3	-75	.	.
COC(=O)C1=C(C)N(C)C(=NCc2cccc(C(F)(F)F)c2)NC1c1ccc(C(F)(F)F)cc1 (stereo not given)	.	3	0	-1	.	.
Cc1ccc(SCC(=O)OCC(=O)NCc2ccco2)cc1	8	-4	0	9.2*	8	4
Cc1cc(NC(=O)Cc2cn(C)c3ccccc23)ccc1Oc1cccnc1	.	-6	1	-1	.	.
C[C@H](CO)N1C[C@H](C)[C@@H](CN(C)C(=O)Nc2ccc3c(c2)OCO3)OCc2cn(nn2)CCCC1=O	.	-7	0	-3	.	.
Nc1ccc(S(=O)(=O)NN=CC=Cc2ccccc2[N+](=O)[O-])cc1	-1	-55	0	2	.	.
COC(=O)c1ccc(CN2C(=O)C(C)N(C(=O)c3c(F)cccc3F)c3ccccc32)cc1 (stereo not given)	0	3	0	11*	19	15*
SMILES	V-ATPase pH	ADAM10 inh	KLK7 zymogen act	ADAM17 inh	ADAM10 ctr	ADAM17 confirm
C=CCc1c(C)nc(-c2ccccc2)nc1Nc1ccccc1O	2	15	0	10*	29*	17*
O=C(Nc1ccc2c(c1)OCO2)C1Cc2c(-c3ccccc3Oc3ccccc3)ccnc2O1 (stereo not given)	.	4	0	8.9*	20*	9.7*
O=C(Nc1cccc(S(=O)(=O)C(F)F)c1)c1ccc(S(=O)(=O)N2CCOCC2)cc1	1	13	0	11*	14	9.6*
C[C@]12c3[nH]c4cc(-c5ccco5)ccc4c3CCN1C(=O)[C@@H](CC(=O)NCCC1=CCCCC1)C[C@@H]2C(=O)N1CCCCC1	2	-155	-2	-40	.	.
Cc1cc(NC(=O)COC(=O)C(Nc2ccc(C(F)(F)F)cc2Cl)C(C)C)no1 (stereo not given)	7	20	-1	10*	41*	24*
CCN(CC(O)Cn1c2ccccc2c2ccccc21)S(=O)(=O)c1ccc(C)cc1 (stereo not given)	-4	18	0	11*	28*	14*
O=C1Nc2ccccc2C12OCC(COc1ccc(Cl)cc1)O2 (stereo not given)	-2	16	0	11*	8	6
Oc1ccccc1CN1CCCC(N2CCN(c3cccc(C(F)(F)F)c3)CC2)C1 (stereo not given)	6	11	0	9.0*	24*	19*
CCOC(=O)/C(=N/Nc1ccc(C)cc1)S(=O)(=O)c1ccc(Cl)cc1	2	10	0	0	.	.
C=CCn1c(-c2csc3c2CCC(C)C3)n[nH]c1=S (stereo not given)	7	6	1	11*	18	13*
O=C(NC1CC1)c1cc(-c2ccco2)nc2ccccc12	1	.	.	.	.	.
CN1C(=O)c2cccc3c(S(=O)(=O)Nc4ccc(O)c(C(=O)O)c4)ccc1c23	3	2	2	-1	.	.
CC(C)(C)c1csc(NC(=O)C2COc3ccccc3O2)n1 (stereo not given)	-2	0	0	2	.	.
CC(C)(C)c1cc(C(=O)CCN2CCOCC2)cc(C(C)(C)C)c1O	-6	13	0	9.4*	-3	3
C[C@H]1[C@@H](OC(=O)N2CCCC2)CC[C@@]23CCCN2C(=O)CCC[C@@H]13	.	6	.	0	.	.
